Here are results for 1 sequence from PMC7862700, “An all-to-all approach to the identification of sequence-specific readers for epigenetic DNA modifications on cytosine”.

Experiment in all cases: DAPPL (digital affinity profiling via proximity ligation, sequencing); 10 mM Tris-HCl pH 7.5, 50 mM NaCl, 1 mM DTT, 4% glycerol, room temperature, 30 min; GST-TFs on glutathione beads, 16-mer random dsDNA library, 0.1% formaldehyde crosslink after washing; high values mean tight binding
One experiment concerns the target T1, FEV (Homo sapiens, UniProt Q99581 1-238).
T1 sequence: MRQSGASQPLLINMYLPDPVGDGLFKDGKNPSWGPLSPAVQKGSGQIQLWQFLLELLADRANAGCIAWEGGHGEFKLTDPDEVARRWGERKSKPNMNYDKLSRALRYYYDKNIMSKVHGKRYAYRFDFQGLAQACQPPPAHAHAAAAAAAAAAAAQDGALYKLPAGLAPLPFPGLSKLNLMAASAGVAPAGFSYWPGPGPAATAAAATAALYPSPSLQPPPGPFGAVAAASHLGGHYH
The note with it: protein: recombinant; tags: N-terminal GST; dsDNA, one strand shown. The method, boiled down:
(§1)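 In yeast, human transcription factors were expressed with a GST fusion, then pulled down on glutathione beads and given DNA barcodes. Pooled with a tag-only sample, they were exposed to 200 nmole of a 16-mer random double-stranded DNA library (Tris/NaCl/DTT/glycerol buffer, room temperature, 30 min), washed, crosslinked with 0.1% formaldehyde, proximity-ligated using BsaI/T4 ligase for 1 h at 37 °C, PCR-amplified and read on an Illumina NextSeq500. Each hexamer's frequency of reads for a factor, divided by the matching frequency for the tag-only sample, gives the binding signal.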

The target of the next experiment is ETV5 (Homo sapiens, UniProt P41161 1-510). The following applies: protein: recombinant; tags: N-terminal GST; dsDNA, one strand shown. The method in brief: as §1
Chain of ETV5 (P41161 whole entry): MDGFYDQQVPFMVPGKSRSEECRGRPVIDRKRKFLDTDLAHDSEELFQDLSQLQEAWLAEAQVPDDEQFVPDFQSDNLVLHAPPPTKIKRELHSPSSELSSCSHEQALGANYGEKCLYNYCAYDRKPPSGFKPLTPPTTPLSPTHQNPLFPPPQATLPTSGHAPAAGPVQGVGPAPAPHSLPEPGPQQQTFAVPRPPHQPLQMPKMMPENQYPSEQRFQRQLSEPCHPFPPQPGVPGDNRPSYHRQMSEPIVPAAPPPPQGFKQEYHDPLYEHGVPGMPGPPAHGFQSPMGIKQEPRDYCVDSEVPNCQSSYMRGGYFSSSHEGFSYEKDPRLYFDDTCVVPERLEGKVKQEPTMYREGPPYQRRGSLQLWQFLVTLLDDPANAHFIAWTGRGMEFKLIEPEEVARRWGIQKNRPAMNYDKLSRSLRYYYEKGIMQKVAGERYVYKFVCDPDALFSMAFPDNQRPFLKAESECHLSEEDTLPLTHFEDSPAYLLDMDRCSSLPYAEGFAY
For the next experiment, the target named is HSF1 (Homo sapiens, UniProt Q00613 1-529). The following applies: protein: recombinant; tags: N-terminal GST; chain copies: 3; dsDNA, one strand shown. The method, boiled down: as §1
Chain of HSF1 (Q00613 whole entry): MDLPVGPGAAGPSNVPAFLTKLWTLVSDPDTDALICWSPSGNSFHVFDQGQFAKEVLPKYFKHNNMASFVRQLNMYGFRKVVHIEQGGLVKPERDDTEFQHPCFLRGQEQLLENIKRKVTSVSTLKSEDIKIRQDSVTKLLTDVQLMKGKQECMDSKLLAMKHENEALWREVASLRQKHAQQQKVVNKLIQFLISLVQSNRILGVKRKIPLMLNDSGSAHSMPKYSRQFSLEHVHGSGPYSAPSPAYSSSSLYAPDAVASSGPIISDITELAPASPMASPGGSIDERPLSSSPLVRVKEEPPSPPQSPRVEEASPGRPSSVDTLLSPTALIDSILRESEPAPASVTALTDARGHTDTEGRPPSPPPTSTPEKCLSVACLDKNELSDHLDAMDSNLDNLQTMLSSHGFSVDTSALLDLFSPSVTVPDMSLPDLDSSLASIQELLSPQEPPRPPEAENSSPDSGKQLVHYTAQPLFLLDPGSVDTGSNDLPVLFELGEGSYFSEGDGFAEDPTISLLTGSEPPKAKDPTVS
In the next experiment the target is T2, SPIC (Homo sapiens, UniProt Q8N5J4 1-248).
T2 sequence: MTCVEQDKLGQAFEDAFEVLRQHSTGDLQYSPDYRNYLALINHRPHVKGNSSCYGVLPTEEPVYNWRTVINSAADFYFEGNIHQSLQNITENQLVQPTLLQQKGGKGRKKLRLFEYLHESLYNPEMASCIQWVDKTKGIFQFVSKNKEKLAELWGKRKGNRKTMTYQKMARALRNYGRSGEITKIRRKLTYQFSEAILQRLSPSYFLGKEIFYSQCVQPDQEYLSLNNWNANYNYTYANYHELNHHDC
The following applies: protein: recombinant; tags: N-terminal GST; dsDNA, one strand shown. The method in brief: as §1

The target in a further experiment is ELF4 (Homo sapiens, UniProt Q99607 1-663). The following applies: protein: recombinant; tags: N-terminal GST; dsDNA, one strand shown. The method, boiled down:
as §1

In another experiment the target is T3, ELK4 (Homo sapiens, UniProt P28324-2 1-405).
T3 sequence: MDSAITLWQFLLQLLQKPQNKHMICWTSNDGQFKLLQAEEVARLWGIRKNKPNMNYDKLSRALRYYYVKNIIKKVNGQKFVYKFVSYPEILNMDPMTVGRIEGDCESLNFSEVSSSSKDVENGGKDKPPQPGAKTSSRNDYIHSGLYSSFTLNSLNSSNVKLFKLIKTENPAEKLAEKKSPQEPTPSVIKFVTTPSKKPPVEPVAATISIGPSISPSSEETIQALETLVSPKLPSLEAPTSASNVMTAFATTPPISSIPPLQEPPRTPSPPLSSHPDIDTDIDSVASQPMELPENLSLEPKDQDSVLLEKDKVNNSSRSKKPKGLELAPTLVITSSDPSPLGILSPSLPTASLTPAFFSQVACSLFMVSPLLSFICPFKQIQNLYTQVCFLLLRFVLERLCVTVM
The following applies: protein: recombinant; tags: N-terminal GST; dsDNA, one strand shown. The method, boiled down:
as §1

A further experiment addresses T4, ETV2 (Homo sapiens, UniProt O00321 1-342).
T4 sequence: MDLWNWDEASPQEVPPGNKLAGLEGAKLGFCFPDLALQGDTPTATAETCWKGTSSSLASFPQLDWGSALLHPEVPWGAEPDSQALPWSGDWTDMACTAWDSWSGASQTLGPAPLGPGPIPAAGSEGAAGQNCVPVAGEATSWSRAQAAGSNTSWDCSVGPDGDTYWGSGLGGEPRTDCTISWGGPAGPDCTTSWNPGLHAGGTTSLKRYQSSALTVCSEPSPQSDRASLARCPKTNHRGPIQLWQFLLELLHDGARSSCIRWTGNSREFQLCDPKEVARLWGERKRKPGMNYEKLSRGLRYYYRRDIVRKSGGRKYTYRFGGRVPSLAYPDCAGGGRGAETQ
The following applies: protein: recombinant; tags: N-terminal GST; dsDNA, one strand shown. The method, boiled down:
as §1

The next experiment has as its target T5, ELF3 (Homo sapiens, UniProt P78545 1-371).
T5 sequence: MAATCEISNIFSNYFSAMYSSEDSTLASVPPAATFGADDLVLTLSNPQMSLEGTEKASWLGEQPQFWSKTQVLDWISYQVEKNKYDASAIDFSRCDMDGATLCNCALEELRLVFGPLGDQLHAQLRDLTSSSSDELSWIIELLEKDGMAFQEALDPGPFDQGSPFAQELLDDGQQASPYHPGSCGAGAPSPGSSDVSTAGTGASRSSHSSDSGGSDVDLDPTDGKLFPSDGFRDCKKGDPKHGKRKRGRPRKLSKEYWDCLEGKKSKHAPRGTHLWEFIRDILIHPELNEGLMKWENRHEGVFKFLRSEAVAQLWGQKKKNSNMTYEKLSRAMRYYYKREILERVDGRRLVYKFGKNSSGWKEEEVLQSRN
The note with it: protein: recombinant; tags: N-terminal GST; dsDNA, one strand shown. The method, boiled down: as §1

The next experiment addresses CRX (Homo sapiens, UniProt O43186 1-299). The note with it: protein: recombinant; tags: N-terminal GST; dsDNA, one strand shown. The method in brief: as §1
A further experiment has as its target ETV1 (Homo sapiens, UniProt P50549 1-477). The following applies: protein: recombinant; tags: N-terminal GST; dsDNA, one strand shown. The method in brief:
as §1

A further experiment has as its target T6, ERF (Homo sapiens, UniProt P50548 1-548).
T6 sequence: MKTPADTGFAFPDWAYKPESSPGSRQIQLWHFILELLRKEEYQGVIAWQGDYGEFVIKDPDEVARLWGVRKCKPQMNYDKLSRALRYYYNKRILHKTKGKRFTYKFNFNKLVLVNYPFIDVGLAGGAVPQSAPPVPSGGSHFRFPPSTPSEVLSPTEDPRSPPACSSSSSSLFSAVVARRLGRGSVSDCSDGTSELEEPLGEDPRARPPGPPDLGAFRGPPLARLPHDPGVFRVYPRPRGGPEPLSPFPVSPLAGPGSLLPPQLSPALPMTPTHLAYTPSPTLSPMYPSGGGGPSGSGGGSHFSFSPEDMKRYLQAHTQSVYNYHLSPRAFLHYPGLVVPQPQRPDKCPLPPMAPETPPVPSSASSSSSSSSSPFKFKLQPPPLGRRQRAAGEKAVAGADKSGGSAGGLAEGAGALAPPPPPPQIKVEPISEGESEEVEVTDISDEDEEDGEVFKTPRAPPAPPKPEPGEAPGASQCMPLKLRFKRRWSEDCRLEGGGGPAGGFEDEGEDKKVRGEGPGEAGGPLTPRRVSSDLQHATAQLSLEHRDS
The following applies: protein: recombinant; tags: N-terminal GST; dsDNA, one strand shown. The method, boiled down:
as §1

The next experiment deals with T7, ETV3L (Homo sapiens, UniProt Q6ZN32 1-361).
T7 sequence: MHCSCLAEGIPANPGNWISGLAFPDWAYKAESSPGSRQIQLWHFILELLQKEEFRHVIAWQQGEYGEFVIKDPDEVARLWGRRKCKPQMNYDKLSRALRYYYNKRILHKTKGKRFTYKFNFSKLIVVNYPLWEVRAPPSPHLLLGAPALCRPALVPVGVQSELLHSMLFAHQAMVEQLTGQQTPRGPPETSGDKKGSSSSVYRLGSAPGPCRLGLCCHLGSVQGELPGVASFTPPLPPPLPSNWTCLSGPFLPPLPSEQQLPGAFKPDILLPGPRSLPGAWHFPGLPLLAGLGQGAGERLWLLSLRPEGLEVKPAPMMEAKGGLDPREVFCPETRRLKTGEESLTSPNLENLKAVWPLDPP
The note with it: protein: recombinant; tags: N-terminal GST; dsDNA, one strand shown. The method, boiled down: as §1

For the next experiment, the target named is T8, ETS2 (Homo sapiens, UniProt P15036 1-469).
T8 sequence: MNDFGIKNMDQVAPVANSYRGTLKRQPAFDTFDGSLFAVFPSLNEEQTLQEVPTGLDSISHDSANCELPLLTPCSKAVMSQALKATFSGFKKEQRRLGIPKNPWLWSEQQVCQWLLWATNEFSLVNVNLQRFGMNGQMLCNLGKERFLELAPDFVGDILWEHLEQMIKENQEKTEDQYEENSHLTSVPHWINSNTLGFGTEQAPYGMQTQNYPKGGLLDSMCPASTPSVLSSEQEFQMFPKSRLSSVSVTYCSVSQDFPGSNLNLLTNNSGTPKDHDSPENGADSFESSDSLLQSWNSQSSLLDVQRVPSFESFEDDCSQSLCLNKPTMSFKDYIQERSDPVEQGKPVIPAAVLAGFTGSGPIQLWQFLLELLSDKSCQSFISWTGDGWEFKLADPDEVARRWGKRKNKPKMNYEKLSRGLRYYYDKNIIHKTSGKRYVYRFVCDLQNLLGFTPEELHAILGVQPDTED
The following applies: protein: recombinant; tags: N-terminal GST; dsDNA, one strand shown. The method, boiled down: as §1

The target of a further experiment is T9, SPDEF (Homo sapiens, UniProt O95238 1-335).
T9 sequence: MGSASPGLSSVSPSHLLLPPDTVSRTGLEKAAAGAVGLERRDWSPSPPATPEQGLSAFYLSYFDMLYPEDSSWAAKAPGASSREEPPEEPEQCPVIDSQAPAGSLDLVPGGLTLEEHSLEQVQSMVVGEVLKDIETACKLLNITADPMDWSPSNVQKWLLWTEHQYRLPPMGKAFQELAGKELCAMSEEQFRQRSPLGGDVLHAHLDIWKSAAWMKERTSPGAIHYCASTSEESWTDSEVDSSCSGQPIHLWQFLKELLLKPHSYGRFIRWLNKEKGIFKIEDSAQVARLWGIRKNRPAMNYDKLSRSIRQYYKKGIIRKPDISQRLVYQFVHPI
The note with it: protein: recombinant; tags: N-terminal GST; dsDNA, one strand shown. The method in brief: as §1

A further experiment concerns the target T10, ETV7 (Homo sapiens, UniProt Q9Y603 1-341).
T10 sequence: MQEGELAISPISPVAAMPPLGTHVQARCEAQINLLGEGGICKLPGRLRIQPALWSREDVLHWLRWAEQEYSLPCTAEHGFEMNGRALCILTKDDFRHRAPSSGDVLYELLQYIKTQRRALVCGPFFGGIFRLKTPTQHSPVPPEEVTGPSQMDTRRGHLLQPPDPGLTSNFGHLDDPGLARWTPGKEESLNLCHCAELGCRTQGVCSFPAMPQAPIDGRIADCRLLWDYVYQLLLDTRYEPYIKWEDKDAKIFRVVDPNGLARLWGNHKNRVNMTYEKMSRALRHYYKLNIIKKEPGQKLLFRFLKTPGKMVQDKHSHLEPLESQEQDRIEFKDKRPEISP
The note with it: protein: recombinant; tags: N-terminal GST; dsDNA, one strand shown. The method in brief: as §1

The next experiment concerns the target T11, ELF5 (Homo sapiens, UniProt Q9UKW6-2 1-255).
T11 sequence: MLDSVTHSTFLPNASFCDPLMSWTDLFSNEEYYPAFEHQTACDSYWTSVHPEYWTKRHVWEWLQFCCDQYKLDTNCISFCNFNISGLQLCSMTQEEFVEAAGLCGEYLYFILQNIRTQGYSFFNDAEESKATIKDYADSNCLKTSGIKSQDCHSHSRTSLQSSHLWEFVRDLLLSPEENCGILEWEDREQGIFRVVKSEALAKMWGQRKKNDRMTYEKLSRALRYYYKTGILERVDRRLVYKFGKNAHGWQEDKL
The note with it: protein: recombinant; tags: N-terminal GST; dsDNA, one strand shown. The method in brief:
as §1

The target of a further experiment is T12, ETV3 (Homo sapiens, UniProt P41162-2 1-143).
T12 sequence: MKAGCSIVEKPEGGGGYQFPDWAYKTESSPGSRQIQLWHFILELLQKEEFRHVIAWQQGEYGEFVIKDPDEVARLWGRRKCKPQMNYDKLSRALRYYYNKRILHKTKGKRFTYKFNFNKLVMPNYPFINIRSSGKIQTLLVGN
The following applies: protein: recombinant; tags: N-terminal GST; dsDNA, one strand shown. The method in brief: as §1

For a further experiment, the target named is ETV6 (Homo sapiens, UniProt P41212 1-452). The following applies: protein: recombinant; tags: N-terminal GST; dsDNA, one strand shown. The method, boiled down:
as §1

Chain of ELF4 (Q99607 whole entry): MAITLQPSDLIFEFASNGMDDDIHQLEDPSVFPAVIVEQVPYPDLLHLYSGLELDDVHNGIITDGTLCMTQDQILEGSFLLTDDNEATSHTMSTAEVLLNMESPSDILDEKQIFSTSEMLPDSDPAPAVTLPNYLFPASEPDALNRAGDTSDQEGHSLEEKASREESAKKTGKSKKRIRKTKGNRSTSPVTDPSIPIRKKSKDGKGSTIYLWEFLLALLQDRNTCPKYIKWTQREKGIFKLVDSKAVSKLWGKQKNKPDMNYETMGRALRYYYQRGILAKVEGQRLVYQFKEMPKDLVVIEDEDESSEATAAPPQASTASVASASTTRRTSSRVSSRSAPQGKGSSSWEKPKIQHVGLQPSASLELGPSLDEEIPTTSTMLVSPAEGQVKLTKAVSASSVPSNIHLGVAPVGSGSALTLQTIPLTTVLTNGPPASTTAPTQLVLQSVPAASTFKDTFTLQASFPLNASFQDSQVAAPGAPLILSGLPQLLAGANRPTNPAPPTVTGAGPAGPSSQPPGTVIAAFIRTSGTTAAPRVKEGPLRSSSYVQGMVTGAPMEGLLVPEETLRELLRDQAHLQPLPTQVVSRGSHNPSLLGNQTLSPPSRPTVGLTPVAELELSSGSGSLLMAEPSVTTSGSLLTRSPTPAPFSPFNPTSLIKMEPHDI
Chain of CRX (O43186 whole entry): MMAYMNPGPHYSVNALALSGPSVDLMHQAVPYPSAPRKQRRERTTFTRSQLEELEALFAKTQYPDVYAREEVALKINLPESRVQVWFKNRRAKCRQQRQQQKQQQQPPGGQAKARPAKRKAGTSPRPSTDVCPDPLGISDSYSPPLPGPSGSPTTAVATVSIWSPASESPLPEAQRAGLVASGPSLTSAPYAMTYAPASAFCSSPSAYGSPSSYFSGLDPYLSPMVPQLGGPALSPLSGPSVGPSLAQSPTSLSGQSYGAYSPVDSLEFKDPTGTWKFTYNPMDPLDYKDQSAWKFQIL
Chain of ETV1 (P50549 whole entry): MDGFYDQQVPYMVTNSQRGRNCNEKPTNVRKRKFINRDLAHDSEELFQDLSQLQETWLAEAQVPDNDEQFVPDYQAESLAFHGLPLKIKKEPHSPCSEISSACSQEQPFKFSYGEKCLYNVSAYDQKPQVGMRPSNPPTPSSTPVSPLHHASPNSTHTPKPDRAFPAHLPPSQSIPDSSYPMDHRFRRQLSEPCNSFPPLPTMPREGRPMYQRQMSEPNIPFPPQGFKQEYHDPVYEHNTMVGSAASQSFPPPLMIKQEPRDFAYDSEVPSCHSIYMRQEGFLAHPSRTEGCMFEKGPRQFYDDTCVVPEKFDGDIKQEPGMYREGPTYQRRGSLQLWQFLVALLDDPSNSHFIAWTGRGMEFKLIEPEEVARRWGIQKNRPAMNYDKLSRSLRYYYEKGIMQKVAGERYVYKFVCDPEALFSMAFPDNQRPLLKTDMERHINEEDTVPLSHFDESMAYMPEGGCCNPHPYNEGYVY
Chain of ETV6 (P41212 whole entry): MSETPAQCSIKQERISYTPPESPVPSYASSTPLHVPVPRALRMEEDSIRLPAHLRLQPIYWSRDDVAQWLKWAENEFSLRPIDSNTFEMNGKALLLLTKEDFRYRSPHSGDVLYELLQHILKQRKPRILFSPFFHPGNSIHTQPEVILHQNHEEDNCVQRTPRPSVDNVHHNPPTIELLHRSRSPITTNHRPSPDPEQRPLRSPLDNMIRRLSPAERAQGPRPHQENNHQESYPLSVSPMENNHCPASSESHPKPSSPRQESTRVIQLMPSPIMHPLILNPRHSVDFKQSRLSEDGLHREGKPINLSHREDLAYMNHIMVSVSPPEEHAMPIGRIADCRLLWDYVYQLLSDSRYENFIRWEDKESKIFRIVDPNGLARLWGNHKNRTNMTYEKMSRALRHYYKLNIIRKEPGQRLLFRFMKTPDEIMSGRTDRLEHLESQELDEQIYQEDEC

With TATCAC, the binding signal with FEV was 1.21 fold enrichment (6-mer frequency, TF over GST control); in the experiment with ETV5 it was 1.24 fold enrichment (6-mer frequency, TF over GST control); in the experiment with HSF1, 1.14 fold enrichment (6-mer frequency, TF over GST control); with SPIC it was 1.17 fold enrichment (6-mer frequency, TF over GST control); with ELF4, 1.24 fold enrichment (6-mer frequency, TF over GST control); in the experiment with ELK4, 1.18 fold enrichment (6-mer frequency, TF over GST control). The binding signal in the experiment with ETV2 is 1.34 fold enrichment (6-mer frequency, TF over GST control); with ELF3 it was 1.25 fold enrichment (6-mer frequency, TF over GST control); in the experiment with CRX, 1.35 fold enrichment (6-mer frequency, TF over GST control); with ETV1, 1.17 fold enrichment (6-mer frequency, TF over GST control); in the experiment with ERF, 1.19 fold enrichment (6-mer frequency, TF over GST control); with ETV3L, 1.23 fold enrichment (6-mer frequency, TF over GST control). In addition, the binding signal with ETS2 is 1.2 fold enrichment (6-mer frequency, TF over GST control); with SPDEF, 1.25 fold enrichment (6-mer frequency, TF over GST control); with ETV7, 1.14 fold enrichment (6-mer frequency, TF over GST control); with ELF5, 1.14 fold enrichment (6-mer frequency, TF over GST control); with ETV3 it was 1.19 fold enrichment (6-mer frequency, TF over GST control); in the experiment with ETV6, 1.25 fold enrichment (6-mer frequency, TF over GST control).
